Hit rate of the full screen: of about 190,000 compounds, about 1,300 (0.68%) were called active. The sample holds actives, similar compounds and a random draw of the others, so the mix is not that of the screen. Cut-off read from the data, not from the text of the source: active = inhibition above about 50%; inactive = the rest.
biological target: Mannose-6-phosphate isomerase (Homo sapiens) (UniProt P34949); test: MPI inhibition at elevated mannose 6-phosphate – biochemical, fluorescence intensity, high mannose 6-phosphate, primary screen (AID 1220); conditions: recombinant PMI enzyme, coupled fluorescence intensity; at 20 µM; hits give high values
Sequence (P34949 whole entry, looked up): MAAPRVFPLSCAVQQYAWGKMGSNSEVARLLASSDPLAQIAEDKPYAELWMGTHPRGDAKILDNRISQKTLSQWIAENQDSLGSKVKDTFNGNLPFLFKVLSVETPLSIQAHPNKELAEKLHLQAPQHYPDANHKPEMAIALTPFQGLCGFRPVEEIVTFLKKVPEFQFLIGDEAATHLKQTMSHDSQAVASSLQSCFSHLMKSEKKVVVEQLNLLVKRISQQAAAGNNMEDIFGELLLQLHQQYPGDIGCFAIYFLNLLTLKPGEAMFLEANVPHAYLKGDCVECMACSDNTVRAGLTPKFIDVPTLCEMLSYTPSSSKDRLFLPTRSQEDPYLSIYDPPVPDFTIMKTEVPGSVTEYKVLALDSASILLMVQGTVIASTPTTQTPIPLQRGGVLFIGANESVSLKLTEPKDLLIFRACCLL

inhibition, inactive:
CC1=C(C)/C(=N\OC(=O)/C=C/c2ccccc2)C=CC1=O 35.2%
Cc1c(C(=O)NC(C)CCc2ccccc2)cccc1[N+](=O)[O-] (stereo unspecified) 10.1%
CC(C)=CCCC1=CCC(/C=N/NC(N)=O)C(C)C1 (stereo unspecified) -36.5%
CCOC(=O)C1(C)C=C(Nc2ccc(C)cc2)C(=O)N1c1ccc(C)cc1 (stereo unspecified) -5.2%
CCN1CCN(c2cc(C)c3cc(NC(=S)N4CCN(c5ccccc5)CC4)ccc3n2)CC1 28.1%
CC(NS(=O)(=O)c1ccc(Br)cc1)C(c1cccs1)N1CCOCC1 (stereo unspecified) 10.2%
CCOc1cc(/C=N/NC(=O)COc2ccc(Cl)cc2)ccc1OS(=O)(=O)c1ccccc1 -94.4%
CCOc1ccc(CCNC(=O)COC(=O)c2cccnc2OCC)cc1OCC 14.4%
COCc1c(C(=O)N/N=C(/C)c2ccccc2)nnn1-c1nonc1N 6.3%
Nc1ccc(CCS(N)(=O)=O)cc1 -2.1%
COC(=O)COc1ccc(S(=O)(=O)NCc2cccnc2)cc1 4.3%
O=C(CCc1ccc(S(=O)(=O)N2CCOCC2)cc1)N/N=C/c1ccc(F)cc1F 10.5%
CCc1ccc(N2CSC3=C(C#N)C(c4cccs4)CC(=O)N3C2)cc1 (stereo unspecified) -68.6%
CCN(CC)c1ccc(C=Nc2ccc(C)cc2C)c(O)c1 36.9%
O=C(Nc1cc(S(=O)(=O)N2CCOCC2)ccc1N1CCOCC1)c1ccc(S(=O)(=O)N2CCCCC2)cc1 -10.7%
Cc1[nH]c(=S)sc1Cc1ccc(F)cc1 6.5%
CN(C(=O)c1cccnc1)c1nnc(-c2ccccn2)s1 2%
O=C1CCCC2=C1C(c1ccccc1)CC(=O)N2c1ccc(F)cc1F (stereo unspecified) 5.4%
O=[N+]([O-])c1cc(Cc2ccccc2)cc(C=Nc2ccc(N3CCOCC3)cc2)c1O 38.7%
COc1ccc(-c2ccc(/C=N/N3C(=O)C4C5C=CC(C6CC56)C4C3=O)o2)c([N+](=O)[O-])c1 (stereo unspecified) 42.2%
COc1ccc(C(=O)Nc2cccc(C(C)=O)c2)c(OC)c1OC 8.1%
CC(C)(C)[C@H]1C=C(C(=O)N2CCN(Cc3ccc4c(c3)OCO4)CC2)O[C@@H](OCc2ccc(CO)cc2)C1 2.7%
COC(=O)C/C=C/[C@@H](C)[C@@H](/C=N/OCC[C@@H]1C=C[C@H](OC(C)=O)[C@@H](COC(C)=O)O1)NS(=O)(=O)c1ccc(C)cc1 -6.1%
Cc1ccc(Nc2nc(-c3c(C)nc4ncccn34)cs2)cc1 18.6%
CCCc1cc(=O)oc2cc(C)cc(O)c12 2.5%
c1cncc(-c2cccnc2)c1 -2.8%
COc1c2ccoc2c(OC[C@@H](O)C(C)(C)OC)c2oc(=O)ccc12 9.3%
CC(C)c1ccccc1NC(=O)COC(=O)CNC(=O)c1ccc(Br)cc1 4.8%
CCOC(=O)c1ccccc1NC1OC(=O)c2ccccc21 (stereo unspecified) 6.8%
O=C1COc2ccc(C(=O)COC(=O)Cc3ccccc3F)cc2N1 -2.3%
COc1cc(/C=N/Nc2nc(N3CCCC3)nc(N3CCCC3)n2)ccc1O 5.1%
CCOc1cc(N2CCOCC2)c(OCC)cc1NC(=O)CSc1cccc[n+]1[O-] 16.7%
CCC(=O)c1ccc(OCC(O)CN2CCOCC2)cc1 (stereo unspecified) 6.8%
O=C1/C(=C\c2cccs2)SC(=S)N1C1CCS(=O)(=O)C1 (stereo unspecified) 12%
O=c1[nH]c2ccc(Cl)cc2c(O)c1Cc1ccccc1 3.4%
O=C(CNc1ccccc1)N/N=C/c1ccc([N+](=O)[O-])o1 8%
O=c1cc(CCl)nc2sc3ccccc3n12 -13.1%
COc1ccc(NCc2nnc(SCC(=O)Nc3ccc(OC)cc3)n2C)cc1 -0.9%
CCn1c(COc2ccc3c(c2)OCO3)nnc1SCC(=O)O -46.4%
CN(CC(=O)N1CCCCC1)S(=O)(=O)c1cccc2cccnc12 13.4%
Cc1[nH]n(-c2ccccc2)c(=O)c1C(c1ccccc1C(=O)O)c1c(C)[nH]n(-c2ccccc2)c1=O -21.9%
CC(Sc1nncn1C)C(=O)Nc1nnc(-c2ccccc2)s1 (stereo unspecified) 6%
CCCC(=Nc1ccc(N)cc1)C1=C(O)C(C(=O)OC)C(C)(C)CC1=O (stereo unspecified) 28.8%
COCc1ccc(CN2CCc3c([nH]c4ccccc34)C2C(C)(C)C)o1 (stereo unspecified) 14.1%
CC(=O)c1ccc(N2CCN(C(=O)Nc3ccc(C)cc3)CC2)cc1 -1.7%
CC(=O)c1cnc(Nc2ccc(C)cc2)s1 1.9%
COc1cccc(-c2nn3c(-c4cc(C)[nH]n4)nnc3s2)c1 -5.7%

inhibition, active:
CC1(C)Cc2ccccc2C2=C(C(=O)N3CCCCCC3)C(=O)C(=O)N21 60.5%
CCCCc1cc(=O)oc2cc(O)cc(O)c12 64%
O=c1cc(Nc2ccc3c(c2)OCCO3)[nH]c(=O)n1-c1ccc(Br)cc1 57.5%
Nc1cc(OCC(F)(F)F)cc(OCC(F)(F)F)c1 56.9%
COc1ccc(Br)cc1C1CC(=O)N2CN(C)CSC2=C1C#N (stereo unspecified) 51.8%
CCOC(=O)C1(C)C=C(Nc2ccc(O)cc2)C(=O)N1c1ccc(O)cc1 (stereo unspecified) 58.5%
O=C1C=C(Nc2ccccc2)c2ccccc2C1=O 64.6%
Nc1ccc(Nc2ccccc2N)cc1 52.9%
COc1ccc(C2CC(=O)N3CN(Cc4ccco4)CSC3=C2C#N)cc1 (stereo unspecified) 73.2%
